This is a sample that favours compounds with a hit; in the whole collection about 21% have one here.
Pf growth 96h = P. falciparum growth inhibition at 96 hours; P. falciparum luciferase reporter growth, 96 h; Potency, µM (top dose mostly 28.7 µM), for the others: top-dose activity change, negative = inhibition, hits mostly inhibitors; 320,000 compounds, 6.9% hits; note: potency is the fitted concentration of half-maximal effect; % is set by controls: 0 for no effect and ±100 for the full control effect
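Cell-based qHTS: luciferase-tagged P. falciparum in erythrocytes (2% hematocrit, 0.05% parasitemia final) incubated with compounds for 96 hours, 37 C, 5% CO2; luciferase detection reagent then added and luminescence measured.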
CHX counter = affects cycloheximide protein synthesis inhibition readout, counter-screen | cell reporter, cycloheximide protein synthesis inhibition counterscreen | max response, % | 300,000 compounds, 12% hits | AID 2314; in the data active = max response mostly above about 13%, no sharp cut-off; inactive = mostly below about 14%; note: read at 38.3 µM for the half of the compounds with a filed dose; 0% is about no effect
NS1 function inh = inhibitors of influenza NS1 protein function; 270,000 compounds, 0.4% hits; Potency, µM (doses to about 46.1 µM), inactives show at the highest dose activity, positive = more growth; calls by dose curve; note: potency is the fitted concentration of half-maximal effect; actives are rising curves; nearly all actives have a fitted effect of over 50% in size
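Growth recovery, yeast-based: influenza A NS1 expressed in S. cerevisiae causes slow growth, and suppressors are detected by OD600. The parent strain without NS1 is used as positive control.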
Shiga inhibitor = inhibitors of Shiga toxin in Vero cells. Vero cells, Shiga toxin protein synthesis inhibition reporter. inhibition, % at 38.7 µM. 290,000 compounds, 9.2% hits; in the data active = inhibition mostly above about 28%, no sharp cut-off; inactive = mostly below about 43%; note: 0% is about no effect
Pf growth 48h = P. falciparum growth inhibition at 48 hours (one generation); P. falciparum luciferase growth in erythrocytes, 48 h; Potency, µM (doses to about 28.7 µM), without a hit: at the highest dose activity change, negative = inhibition, most hits filed as inhibitors; 310,000 compounds, 5.9% hits; AID 504832; note: potency is the fitted concentration of half-maximal effect; % is set by controls: 0 for no effect and ±100 for the full control effect
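Firefly luciferase activity from engineered P. falciparum reports growth; inhibitors lower the luminescent signal. Cultures contained 2% hematocrit erythrocytes at 0.1% final parasitemia.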
* = called active by the depositor; i = inactive; ? = inconclusive; . = not tested or not shown; ! = not confirmed by another sample; [ ] = remark or other dose. Unless noted, calls come from the whole dose curve; as a rule, active = well fitted inhibition curve with a large enough effect; inconclusive = small, poorly fitted or top-dose-only effect, or another doubt; inactive = no such curve, though single readings can be large or run the other way.

SMILES	Pf growth 96h	CHX counter	NS1 function inh	Shiga inhibitor	Pf growth 48h
CC(=O)N=c1c(C#N)cc2c(=O)n3cccc(C)c3nc2n1Cc1ccco1	?	-2.3	3.6%	-4.5	0.0%
CC(C)CC1(C)NC(=O)N(CC(=O)Nc2cccc(S(=O)(=O)N(C)c3ccccc3)c2)C1=O (configuration not stated)	-14.4%	-4.8	2.3%	-0.7	16.3%
O=C(COc1ccc(/C=N/NC(=O)c2ccncc2)cc1)Nc1cccc([N+](=O)[O-])c1	?	11.9	5.4%	25.3	-1.9%
CCN1C(=O)/C(=C/C=C2\N(CC)c3cc(S(=O)(=O)N(C)C)ccc3N2c2ccccc2)SC1=S	13.1µM*	0.8	2.7%	14.9	?
COc1ccc(-c2cn[nH]c2-c2ccc(OCc3ccc([N+](=O)[O-])cc3)cc2O)cc1	?	2.1	12.9%	-1.3	13.1µM*
Cc1nc2ccccc2nc(=O)c1NNc1ccccc1	6.75µM*!	20.2*	-2.7%	23.4*	87.1%
CCc1ccc(-c2cc(C)no2)cc1S(=O)(=O)Nc1cc(C)on1	?	-2.7	-23.9%	14.1	11.2%
CCOC(=O)C[N+](C)(C)CCOC1CC2CCC1(C)C2(C)C (configuration not stated)	0.3%	-0.5	-0.3%	18.2	2.08µM*
CCOc1ccc(CNc2cccc(SC)c2)cc1	7.4%	-4.2	-1.8%	12.7	?
CC(=O)c1ccc(S(=O)(=O)N2CCN(C)CC2)cc1	?	-2.3	6.3%	-10.9	7.4%
CN(C(=O)C(=O)c1cn(CC(=O)N2CCCC2)c2ccccc12)C1CCCCC1	-0.5%	-3.2	-6.3%	-12.8	-11.9%
Oc1[nH]c2ccccc2c1N=Nc1c(F)c(F)c(C(F)(F)F)c(F)c1F	16.8%	-2.1	2.1%	-2.0	.
Cc1ccc(N2CN=C(c3ccccc3)NC2=S)cc1	-2.0%	63.4*	-4.0%	98.4*	.
O=C(NCCCN1CCc2ccccc2C1)C1CCN(S(=O)(=O)N2CCCC2)CC1	?	-0.9	0.9%	10.3	6.1%
COc1ccccc1N(C)S(=O)(=O)c1ccc(C(=O)OCC(=O)N(C(C)C)C(C)C)cc1	8.7%	-3.4	-4.1%	-22.4	0.0%
Cn1cccc1/C=N/NC(=O)CSc1nc2ccccc2n1C	39.7%	-2.6	-1.0%	19.7	-8.7%
Cc1ccccc1C1=NCC(=O)N(CC(=O)NCc2ccco2)c2sc3c(c21)CCCC3	-10.4%	15.0*	-45.8%	32.8	?
COC(=O)c1ccc2c(C)c(C(C)(C)O)[nH]c2c1	78.5%	14.5*	-22.1%	36.7	19.1%
Nc1nonc1-n1nnc(C(=O)N/N=C/c2ccccc2Cl)c1-c1ccc2c(c1)OCO2	0.657µM*	3.1	8.0%	0.9	2.94µM*
NC1=NC(=O)/C(=C\c2ccc(-c3ccc(Cl)cc3)o2)S1	4.7%	13.0*	0.2%	30.4*	-8.5%
Cc1ccc(-c2cc3ccccc3nc2N)cc1	-1.8%	17.8*	-4.2%	71.1*	-14.3%[0.00184 µM]
COc1nc(-c2ccccc2)ccc1-c1noc(-c2ccco2)n1	11.1%	33.6*	-9.1%	70.5*	99.5%
CN(Cc1nc2ccccc2[nH]1)Cc1nc(CC2CC2)no1	9.2%	16.2*	-0.2%	30.9	41.2%
COc1ccc(NC(=O)CSCC(=O)N=c2sccn2C)cc1	7.6%	0.5	5.1%	-2.9	3.6%
COc1ccc(C(=O)N[C@H](C(=O)OCn2nnc3ccccc3c2=O)C(C)C)cc1	32.3%	.	.	.	8.2%
SMILES	Pf growth 96h	CHX counter	NS1 function inh	Shiga inhibitor	Pf growth 48h
O=C(/C=C/c1ccco1)Oc1cccc2cccnc12	5.86µM*	11.6	-50.5%	11.4	5.22µM*
O=C(NCCN1CCOCC1)c1ccc(Cl)c(S(=O)(=O)N2CCCCCC2)c1	?	-2.9	-0.7%	-10.8	?
O=C(Nc1nc2ccc(Cl)cc2s1)[C@@H]1CCCN1C(=O)c1cccs1	?	82.1*	3.2%	80.5*	59.4%
CN(Cc1cc(Br)cc(Br)c1N)C1CCCCC1	19µM*	.	.	.	?
Oc1c(/C=N/c2ccccn2)sc2ccccc12	?	40.1*	-71.0%	61.4*	0.0%
Cc1ccc(-c2nnc(-c3ccc(Br)cc3)o2)o1	2.62µM*	18.4*	0.4%	26.9*	87.1%
Cn1c(=O)c2c(nc(Br)n2C/C=N/NC(N)=S)n(C)c1=O	?	-0.6	7.0%	1.6	?
O=C(Cn1nc(Br)nc1Br)c1ccccc1	?	-2.7	1.9%	-6.7	?
CN1CCN(c2ccccc2NC(=O)c2ccc(-c3ccccc3[N+](=O)[O-])o2)CC1	29.1%	-1.4	-3.6%	-3.3	5.22µM*
O=C(Nc1ccc(Br)cc1)NC1CCCCCCC1	?	44.0*	-7.3%	137.0*	104.6%
O=C(COc1ccc(Cl)cc1Cl)Nc1ccc2nc3n(c(=O)c2c1)CCCC3	?	5.9	-32.5%	-6.0	-22.6%
CC12CCC(C(=O)NCc3ccccc3)(OC1=O)C2(C)C (configuration not stated)	-2.3%	-1.3	2.4%	14.1	13.3%
COc1cccc(C(=O)Nc2nc(C)cs2)c1	84.6%	35.1*	-16.2%	68.1*	121.6%
CN(CCc1ccccn1)C(=O)Nc1ccc(F)cc1	-10.9%	-4.6	-12.0%	2.7	8.6%
Cc1cccn2c(=O)c3cc(C#N)c(=NC(=O)c4cccs4)n(CCCOC(C)C)c3nc12	1.85µM*	1.5	5.5%	-6.7	1.65µM*
Cc1nn(-c2cc(Cl)ccc2Cl)c(C)c1C(=O)O	38.0%	6.1	.	4.8	-17.3%[5.75 µM]
COc1cccc(CNc2nc3ccc(C)cc3n3cnnc23)c1	-28.6%	-3.2	1.1%	-8.3	-2.8%
Cc1ccc(C2CC(c3cccs3)n3nc(N)nc3N2)cc1 (configuration not stated)	.	0.3	14.6%	14.2	14.6%
COc1cc(O)c(C(CC(=O)N2CCCCC2)c2ccc(N(C)C)cc2)c(OC)c1 (configuration not stated)	23.5%	1.0	-39.4%	23.2	17.1%
COc1cc(CCC(=O)OCC(=O)Nc2ccc(F)c(F)c2F)cc(OC)c1OC	5.9%	1.4	-2.9%	-5.8	-2.1%
Cc1ccccc1NC(=O)CCS(=O)(=O)c1cccc2nonc12	-4.4%	-3.8	4.4%	-6.8	-13.2%
COc1ccc(CC2(CO)CCN(Cc3ccc(OC(F)(F)F)cc3)CC2)cc1	-20.7%	2.6	2.4%	2.7	?
Cc1ccc(-c2cc(C(=O)Nc3ccncc3)c3ccccc3n2)cc1	1.47µM*	.	.	.	1.65µM*
C/C=C\C(=O)Nc1cccc(C2=NOC3(C2)C[C@@H](C(N)=O)N(C(=O)c2ccccc2)C3)c1 (some centres not stated)	?	-4.3	-2.1%	-1.8	?
COc1cc(OC)cc(C(=O)Nc2ccc3nc4n(c(=O)c3c2)CCCC4)c1	14.0%	27.2*	-0.9%	70.1*	?
Cc1nn(C)cc1C(=O)NNC(=S)Nc1ccccc1	i	17.3*	4.2%	20.7	210.4%
O=C(Nc1cccc(-c2nc3cccnc3s2)c1)c1cccnc1Cl	?	17.6*	-64.6%	30.9*	?
CC(=O)N1c2ccc(S(=O)(=O)N3CCOCC3)cc2CC1C (configuration not stated)	?	2.0	-1.4%	-1.9	3.8%
Cc1c(Cl)cccc1NC(=O)CSc1nnc(CCNC(=O)OC(C)(C)C)o1	10.4µM*	-4.9	6.0%	-8.0	-4.1%
